Several values for one entry are separate records, joined by “and”; a condition that tells them apart may be missing. Equal entries are not always repeated. A number with no mark means an inactive call. Where a call stands in place of a potency, no number is given. Activity calls are given as the source filed them. Unless noted, calls come from the whole dose curve; as a rule, active = well fitted curve in the direction sought with a large enough effect in the repeat runs; inconclusive = weak or mixed curves; inactive = no such curve, though single readings can be large; an effect the other way counts as inactive or inconclusive.
Columns and labels:
[1] = target: Estrogen receptor (Homo sapiens) (UniProt P03372); assay: qHTS assay to identify small molecule antagonists of the estrogen receptor alpha (ER-alpha) signaling pathway (AID 743069; active = well fitted curve in the direction sought with a large enough effect in the signal ratio in the repeat runs, not every such curve was filed as active; inconclusive = weak or mixed curves, or effect the other way; inactive = no such curve, though single readings can be large or run the other way; the % refers to the signal ratio; note: potency is the fitted concentration of half-maximal effect)
Sequence of Estrogen receptor (Homo sapiens) (P03372 whole entry, looked up): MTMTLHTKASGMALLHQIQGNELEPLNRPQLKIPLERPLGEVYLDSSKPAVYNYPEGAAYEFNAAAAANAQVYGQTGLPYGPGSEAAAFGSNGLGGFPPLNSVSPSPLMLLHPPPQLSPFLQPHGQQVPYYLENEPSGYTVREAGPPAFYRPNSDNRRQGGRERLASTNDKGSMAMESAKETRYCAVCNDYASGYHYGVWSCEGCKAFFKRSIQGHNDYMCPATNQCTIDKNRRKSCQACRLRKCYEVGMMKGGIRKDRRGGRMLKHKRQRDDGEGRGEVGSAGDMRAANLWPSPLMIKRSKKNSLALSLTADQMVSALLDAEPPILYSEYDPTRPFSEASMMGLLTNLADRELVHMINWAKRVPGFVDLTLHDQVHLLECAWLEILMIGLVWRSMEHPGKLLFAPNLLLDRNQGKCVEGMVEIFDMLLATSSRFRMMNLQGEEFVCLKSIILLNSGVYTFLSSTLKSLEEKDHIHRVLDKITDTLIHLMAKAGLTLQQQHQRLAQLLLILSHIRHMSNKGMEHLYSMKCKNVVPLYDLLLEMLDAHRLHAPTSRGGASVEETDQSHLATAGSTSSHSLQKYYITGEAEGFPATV
In short: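 Reporter cells (ER-alpha-bla, HEK293 background) are conditioned overnight in stripped-serum medium (2% charcoal-stripped FBS). Compound and 17beta-estradiol exposure runs 18 hr at 37C, 5% CO2.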

[2] = qHTS assay to identify small molecule antagonists of the estrogen receptor alpha (ER-alpha) signaling pathway - cell viability counter screen (AID 743074; calls by dose curve;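 note: HEK293 cells carrying ER-alpha-UAS-bla reporter stimulated with 17beta-estradiol; nearly all actives have a fitted effect of over 45% in size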)
[3] = target: Estrogen receptor (Homo sapiens) (UniProt P03372); assay: qHTS assay to identify small molecule agonists of the estrogen receptor alpha (ER-alpha) signaling pathway (AID 743075; calls by dose curve;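 note: HEK293 GripTite cells with ER-alpha and UAS-driven beta-lactamase reporter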)
[4] = target: Estrogen receptor (Homo sapiens) (UniProt P03372); assay: qHTS assay to identify small molecule agonists of the estrogen receptor alpha (ER-alpha) signaling pathway using the BG1 cell line (AID 743079); details: BG1Luc4E2 cells, ERE-luciferase agonist, 22 h; activation: at 70.3 µM (top of the series); note: nearly all actives have a fitted effect of over 20% in size; note: potency is the fitted concentration of half-maximal effect
[5] = qHTS assay to identify small molecule antagonists of the estrogen receptor alpha (ER-alpha) signaling pathway using the BG1 cell line - cell viability counter screen (AID 743081);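 note: compound given together with 17beta-estradiol as the ER stimulus; nearly all actives have a fitted effect of over 45% in size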
Aromatase (Homo sapiens) = Aromatase (Homo sapiens) (UniProt P11511); assay: qHTS assay to identify aromatase inhibitors (AID 743083); note: nearly all actives have a fitted effect of over 55% in size; note: potency is the fitted concentration of half-maximal effect
Sequence of Aromatase (Homo sapiens) (P11511 whole entry, looked up): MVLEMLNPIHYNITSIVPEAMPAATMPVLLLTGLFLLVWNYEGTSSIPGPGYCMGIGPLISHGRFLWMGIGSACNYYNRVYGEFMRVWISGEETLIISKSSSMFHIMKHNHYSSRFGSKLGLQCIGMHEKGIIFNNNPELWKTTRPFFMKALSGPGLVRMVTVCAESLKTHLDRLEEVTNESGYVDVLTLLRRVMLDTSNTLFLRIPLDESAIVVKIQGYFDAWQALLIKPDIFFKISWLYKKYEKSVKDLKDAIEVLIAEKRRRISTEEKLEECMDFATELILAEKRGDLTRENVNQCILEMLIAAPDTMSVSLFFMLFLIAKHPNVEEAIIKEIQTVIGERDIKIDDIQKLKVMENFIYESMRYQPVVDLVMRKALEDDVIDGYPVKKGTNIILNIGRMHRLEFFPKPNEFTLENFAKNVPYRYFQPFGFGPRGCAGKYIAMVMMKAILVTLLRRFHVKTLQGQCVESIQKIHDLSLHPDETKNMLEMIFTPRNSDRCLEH

[6] = qHTS assay to identify aromatase inhibitors - cell viability counter screen (AID 743084);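 note: cells stimulated with testosterone during compound exposure; nearly all actives have a fitted effect of over 55% in size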; note: potency is the fitted concentration of half-maximal effect
[7] = target: Aryl hydrocarbon receptor (Homo sapiens) (UniProt P35869); assay: qHTS assay to identify small molecule that activate the aryl hydrocarbon receptor (AhR) signaling pathway (AID 743085);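 note: HG2L7.5c1 human HepG2 liver cells with stably integrated DRE-driven firefly reporter; nearly all actives have a fitted effect of over 15% in size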
Sequence of Aryl hydrocarbon receptor (Homo sapiens) (P35869 whole entry, looked up): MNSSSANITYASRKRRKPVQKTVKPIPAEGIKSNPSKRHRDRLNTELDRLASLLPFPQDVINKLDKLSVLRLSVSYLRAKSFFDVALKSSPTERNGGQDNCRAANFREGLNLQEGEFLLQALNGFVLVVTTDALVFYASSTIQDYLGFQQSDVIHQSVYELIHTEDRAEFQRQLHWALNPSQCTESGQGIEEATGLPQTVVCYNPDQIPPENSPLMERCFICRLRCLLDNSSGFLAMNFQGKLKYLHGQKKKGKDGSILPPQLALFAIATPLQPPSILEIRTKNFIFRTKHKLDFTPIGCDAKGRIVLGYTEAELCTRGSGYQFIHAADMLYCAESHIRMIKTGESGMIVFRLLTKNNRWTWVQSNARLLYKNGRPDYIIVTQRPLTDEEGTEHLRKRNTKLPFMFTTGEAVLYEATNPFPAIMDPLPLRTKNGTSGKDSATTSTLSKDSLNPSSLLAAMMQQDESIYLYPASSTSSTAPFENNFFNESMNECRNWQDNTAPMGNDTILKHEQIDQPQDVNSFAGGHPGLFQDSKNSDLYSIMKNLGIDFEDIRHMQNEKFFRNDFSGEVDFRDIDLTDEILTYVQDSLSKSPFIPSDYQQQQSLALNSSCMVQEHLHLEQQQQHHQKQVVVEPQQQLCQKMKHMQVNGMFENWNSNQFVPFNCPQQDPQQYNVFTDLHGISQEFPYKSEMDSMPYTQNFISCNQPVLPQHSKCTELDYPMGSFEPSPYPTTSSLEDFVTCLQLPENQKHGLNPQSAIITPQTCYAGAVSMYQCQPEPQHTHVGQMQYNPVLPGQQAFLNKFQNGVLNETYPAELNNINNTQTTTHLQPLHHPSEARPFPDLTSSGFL
In short: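 Reporter assay in engineered HepG2 line HG2L7.5c1, whose plasmid carries twenty dioxin responsive elements upstream of firefly luciferase. Treatment lasted 24 h at 37C; ONE-Glo luminescence gauged induction.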

[8] = qHTS assay to identify small molecule that activate the aryl hydrocarbon receptor (AhR) signaling pathway - cell viability counter screen (AID 743086); note: nearly all actives have a fitted effect of over 45% in size; note: potency is the fitted concentration of half-maximal effect
In short: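 HepG2-AhR-luc (HG2L7.5c1) cells, 4000/well, treated 24 h at 37 C with compound; viability measured as CellTiter-Fluor fluorescence after 30 min in the same wells as the luciferase read.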

[9] = qHTS assay to identify small molecule phospholipidosis (PLD) inducers (AID 1259344; active = well fitted curve in the direction sought with a large enough effect; inconclusive = small, poorly fitted or top-dose-only effect, or another doubt; inactive = no such curve, though single readings can be large; an effect the other way counts as inactive or inconclusive)
In short: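 Quantitative HTS in HepG2: compound plus LipidTOX Red dye for 24 h, paraformaldehyde fixation with Hoechst 33342, widefield high-content imaging; amiodarone as positive and DMSO as negative control.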

[10] = target: Nuclear receptor subfamily 1 group I member 2 (Rattus norvegicus) (UniProt Q9R1A7); assay: Rat pregnane X receptor (rPXR) activation by small molecules, qHTS assay (AID 1346983); details: rPXR luciferase reporter cells, One-Glo luminescence, 24 h; max activation: stronger effect = higher value; note: nearly all actives have a fitted effect of over 20% in size
Sequence of Nuclear receptor subfamily 1 group I member 2 (Rattus norvegicus) (Q9R1A7 whole entry, looked up): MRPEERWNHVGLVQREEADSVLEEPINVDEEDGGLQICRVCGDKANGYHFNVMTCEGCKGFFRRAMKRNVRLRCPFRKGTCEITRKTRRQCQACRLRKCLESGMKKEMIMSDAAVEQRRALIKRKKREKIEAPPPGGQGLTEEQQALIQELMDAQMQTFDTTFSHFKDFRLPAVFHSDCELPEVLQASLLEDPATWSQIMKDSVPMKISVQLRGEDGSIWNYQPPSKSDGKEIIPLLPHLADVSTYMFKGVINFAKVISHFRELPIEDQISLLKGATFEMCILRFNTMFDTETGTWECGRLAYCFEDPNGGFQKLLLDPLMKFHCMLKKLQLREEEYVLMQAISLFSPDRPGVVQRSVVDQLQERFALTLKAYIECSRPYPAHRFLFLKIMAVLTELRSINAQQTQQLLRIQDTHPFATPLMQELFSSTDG
In short: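 Cell-based rPXR activation assay: rPXR cells, 2,000 per well, rested 5hr at 37 C, then exposed to compounds in DMSO for 24 hr at 37 C. Luciferase activity read by One-Glo luminescence after 30 min at room temperature.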

[11] = target: Nuclear receptor subfamily 1 group I member 2 (Homo sapiens) (UniProt O75469); assay: CYP3A4 induction through human pregnane X receptor (PXR) by small molecules, qHTS assay (AID 1346984); note: nearly all actives have a fitted effect of over 40% in size; note: potency is the fitted concentration of half-maximal effect
In short: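 Luminescence readout: luciferase signal after One-Glo (30 min, room temperature), following 3 h at 37C with 3uM final Luciferin-IPA P450 substrate. Cells were DPX-2 (HepG2, PXR/CYP3A4-luc co-transfected) dosed for 24 h.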

[12] = target: Nuclear receptor subfamily 1 group I member 2 (Homo sapiens) (UniProt O75469); assay: Human pregnane X receptor (PXR) activation by small molecules, qHTS assay (AID 1346985); note: nearly all actives have a fitted effect of over 40% in size; note: potency is the fitted concentration of half-maximal effect
In short: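 DPX-2 cells (HepG2 co-transfected with a PXR response element and a CYP3A4-promoter luciferase construct) were seeded at 2,000 per well, rested 5 hr at 37C, then exposed to DMSO-dissolved compounds for 24 hr. Activation was read as luciferase luminescence.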

[13] = target: Peroxisome proliferator-activated receptor gamma (Homo sapiens) (UniProt P37231); assay: qHTS assay to identify small molecule agonists of the peroxisome proliferator-activated receptor gamma (PPARg) signaling pathway (AID 743094; active = well fitted activation curve with a large enough effect in the signal ratio in the repeat runs, not every such curve was filed as active; inconclusive = weak or mixed curves, or effect the other way; inactive = no such curve, though single readings can be large or run the other way; the % refers to the signal ratio)
Sequence of Peroxisome proliferator-activated receptor gamma (Homo sapiens) (P37231 whole entry, looked up): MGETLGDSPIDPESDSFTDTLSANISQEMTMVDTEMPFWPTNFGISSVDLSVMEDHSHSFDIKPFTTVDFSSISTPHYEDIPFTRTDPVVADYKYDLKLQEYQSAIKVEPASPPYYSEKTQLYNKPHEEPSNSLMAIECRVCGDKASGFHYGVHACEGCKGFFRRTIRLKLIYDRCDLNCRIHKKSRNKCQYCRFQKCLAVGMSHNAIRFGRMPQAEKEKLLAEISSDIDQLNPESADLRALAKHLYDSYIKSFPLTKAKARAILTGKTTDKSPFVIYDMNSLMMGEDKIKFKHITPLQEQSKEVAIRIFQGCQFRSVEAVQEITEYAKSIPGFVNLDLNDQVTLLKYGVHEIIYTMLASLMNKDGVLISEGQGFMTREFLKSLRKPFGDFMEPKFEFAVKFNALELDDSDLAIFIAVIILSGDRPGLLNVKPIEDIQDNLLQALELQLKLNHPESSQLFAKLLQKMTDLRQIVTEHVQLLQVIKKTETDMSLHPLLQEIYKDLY
In short: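 Beta-lactamase FRET fluorescence was the read-out after a 1 h room-temperature substrate step, following 17 h compound treatment at 37C of HEK293H cells expressing a UAS-driven bla reporter responsive to PPARg.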

[14] = qHTS assay to identify small molecule antagonists of the thyroid receptor (TR) signaling pathway - cell viability counter screen (AID 743064); note: nearly all actives have a fitted effect of over 50% in size
In short: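 Same-well viability check: GH3.TRE-Luc cells stimulated with 1 nM T3 alongside test compound for 23.5 h, followed by CellTiter-Fluor fluorescence.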

[15] = qHTS assay to identify small molecule antagonists of the thyroid receptor (TR) signaling pathway (AID 743065); note: nearly all actives have a fitted effect of over 55% in size
In short: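 GH3.TRE-Luc rat pituitary cells (two TREs driving luciferase) were dosed with compound, then stimulated with 1 nM T3 (final) for 23.5 h at 37 C. ONE-Glo luminescence was the read-out, with CellTiter-Fluor fluorescence as the cytotoxicity counter-screen.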

[16] = test system: thyroid hormone receptor (rat, GH3 cells); assay: qHTS assay to identify small molecule agonists of the thyroid receptor (TR) signaling pathway (AID 743066; calls by dose curve)
[17] = qHTS assay to identify small molecule antagonists of the estrogen receptor alpha (ER-alpha) signaling pathway using the BG1 cell line (AID 743080; calls by dose curve;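 note: BG1 cells stimulated with 17beta-estradiol alongside compound; nearly all actives have a fitted effect of over 25% in size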)
In short: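 After 5 days in phenol-red-free 10% charcoal-stripped FBS medium, BG1-Luc-4E2 cells were seeded, left 24 h at 37 C, co-treated with compounds and 17beta-estradiol for 21.5 h, then assayed for viability and luciferase.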

Row | Compound | Potency [1] | Potency [2] | Potency [3] | Potency [4] | Potency [5] | Potency (Aromatase (Homo sapiens)) | Potency [6] | Potency [7] | Potency [8] | Potency [9] | max activation [10] | Potency [11] | Potency [12] | Potency [13] | Potency [14] | Potency [15] | Potency [16] | Potency [17]
1 | OCC(S)CS (stereo not given) | inactive | inactive | inactive | inactive | inactive | inactive | inactive | inactive | inactive | inactive | -4.08% | inactive | inactive |  |  |  |  | 
2 | C[C@H](CCCC(C)(C)O)[C@H]1CC[C@H]2[C@@H]3CC=C4C[C@@H](O)CC[C@]4(C)[C@H]3CC[C@]12C |  | inactive |  |  | inactive | inactive | inactive | inactive | inactive | inactive | -4.18% | inactive | inactive | inactive |  |  |  | 
3 | CNC(=O)c1c(I)c(C(=O)NCC(=O)Nc2c(I)c(C(=O)O)c(I)c(C(=O)NCCO)c2I)c(I)c(N(C)C(C)=O)c1I |  | inactive |  |  | inactive |  |  |  | inactive | inactive | -3.62% | inactive |  |  | inactive | inactive | inactive | 
4 | CC[C@@]1(O)C[C@H](O[C@H]2C[C@H](N(C)C)[C@H](O[C@H]3C[C@H](O)[C@H](O[C@H]4CCC(=O)[C@H](C)O4)[C@H](C)O3)[C@H](C)O2)c2c(cc3c(c2O)C(=O)c2c(O)cccc2C3=O)[C@H]1C(=O)OC | 6.01 µM [inconclusive] (active) | inactive |  | 2.98 µM (active) |  | 2.66 µM (active) | 26.6 µM (active) |  | 0.668 µM (active) | inactive | -18.5% | inactive | inactive |  |  |  |  | 
5 | COc1ccc(C2(C#N)CCC(C(=O)O)CC2)cc1OC1CCCC1 (stereo not given) | inactive | inactive | inactive | 29.8 µM (active) | inactive | inactive | inactive |  | inactive | inactive | -0.133% | inactive |  |  | inactive | inactive | inactive | 
6 | CCOC(=O)C1=C(COCCN)NC(C)=C(C(=O)OC)C1c1ccccc1Cl (stereo not given) |  | inactive |  |  | inactive | 29.8 µM (active) and 9.44 µM (active) | inactive | inactive | 23.7 µM (active) | inactive | 3.61% | 8.91 µM (active) | 8.91 µM (active) |  |  |  |  | 
7 | COc1ccc(-c2noc(CC(=O)O)c2-c2ccc(OC)cc2)cc1 |  | inactive |  |  | inactive | inactive | inactive | inactive | inactive | inactive | -3.32% | inactive |  |  | inactive | inactive | inactive | 
8 | Nc1nc2[nH]cc(CCc3ccc(C(=O)N[C@@H](CCC(=O)O)C(=O)O)cc3)c2c(=O)[nH]1 | inactive |  | inactive | inactive | inactive | inactive | inactive | inactive | inactive | inactive | -1.09% | inactive |  | inactive | inactive | inactive | inactive | inactive

From PubChem BioAssay (Tox21)
